Results as given in PubChem BioAssay (NCI).
About 83,000 compounds went through this panel and 20% of them were active in at least one assay; those are over-represented in the sample as a whole.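 Interpretation: 100, growth as untreated; towards 0, rising growth inhibition; 0, no net growth; 0 to -100, cell death. Compounds scoring below 10 were considered active.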 Active and inactive are the calls of the source.

Legend:
Test in all cases: NCI-60 one-dose screen, 48 h (100 = growth as untreated, 0 = no growth, -100 = all killed)
Details in all cases: 10 µM unless noted
SR leukemia = tested on: SR leukemia
RPMI-8226 leukemia = tested on: RPMI-8226 leukemia
OVCAR-8 ovarian = tested on: OVCAR-8 ovarian
OVCAR-5 ovarian = tested on: OVCAR-5 ovarian
OVCAR-4 ovarian = tested on: OVCAR-4 ovarian
SK-OV-3 ovarian = tested on: SK-OV-3 ovarian
IGROV1 ovarian = tested on: IGROV1 ovarian
OVCAR-3 ovarian = tested on: OVCAR-3 ovarian
HS 578T breast = tested on: HS 578T breast
NCI/ADR-RES ovarian = tested on: NCI/ADR-RES ovarian

Measured: growth

Nc1cc(-c2ccc(Cl)cc2)nn1-c1nnc(/C=C/c2ccco2)c(=O)[nH]1
active: NCI/ADR-RES ovarian 5.73%
inactive: SR leukemia 38.1% | RPMI-8226 leukemia 43.3% | OVCAR-8 ovarian 24.8% | OVCAR-5 ovarian 60.9% | OVCAR-4 ovarian 29.1% | SK-OV-3 ovarian 60.7% | IGROV1 ovarian 35% | OVCAR-3 ovarian 37.9% | HS 578T breast 74.1%

CCOC(=O)C1=C(CC(O)c2ccc(OC)cc2OC)NC(=O)NC1c1ccccc1 (stereo not given)
inactive: SR leukemia 75.9% | RPMI-8226 leukemia 99.2% | OVCAR-8 ovarian 109% | OVCAR-5 ovarian 88.7% | OVCAR-4 ovarian 106% | SK-OV-3 ovarian 114% | IGROV1 ovarian 118% | OVCAR-3 ovarian 109% | HS 578T breast 117% | NCI/ADR-RES ovarian 107%

COc1ccc(NC(=O)c2ccc(Nc3ncnc4c3cnn4-c3cccc(F)c3)cc2)cc1
inactive: SR leukemia 95.2% | RPMI-8226 leukemia 96.6% | OVCAR-8 ovarian 99.2% | OVCAR-5 ovarian 100% | OVCAR-4 ovarian 103% | SK-OV-3 ovarian 111% | IGROV1 ovarian 109% | OVCAR-3 ovarian 110% | HS 578T breast 97.4% | NCI/ADR-RES ovarian 103%

CN1c2ccccc2S(=O)(=O)n2c(SCC(=O)Nc3nc4ccc(F)cc4s3)nnc21
inactive: SR leukemia 59.8% | RPMI-8226 leukemia 70.1% | OVCAR-8 ovarian 97.4% | OVCAR-5 ovarian 113% | OVCAR-4 ovarian 112% | SK-OV-3 ovarian 112% | OVCAR-3 ovarian 124% | HS 578T breast 80.4% | NCI/ADR-RES ovarian 89.7%
active: IGROV1 ovarian -22.6%

O=C(/C=C/c1ccccc1)c1ccc(-n2cc(CN3CCN(c4cc5c(cc4F)c(=O)c(C(=O)O)cn5C4CC4)CC3)nn2)cc1
active: RPMI-8226 leukemia -0.509%
inactive: SR leukemia 24.1% | OVCAR-8 ovarian 62% | OVCAR-5 ovarian 92.2% | OVCAR-4 ovarian 89.7% | SK-OV-3 ovarian 80% | IGROV1 ovarian 84% | OVCAR-3 ovarian 91.5% | HS 578T breast 67.4% | NCI/ADR-RES ovarian 87%

COCCn1cc(-c2nc(-c3c[nH]c4ncccc34)cs2)c2ccccc21
inactive: SR leukemia 18.4% | RPMI-8226 leukemia 43.3% | OVCAR-8 ovarian 81% | OVCAR-5 ovarian 43.7% | OVCAR-4 ovarian 15.2% | SK-OV-3 ovarian 54.8% | IGROV1 ovarian 36% | OVCAR-3 ovarian 13.6% | HS 578T breast 47.4% | NCI/ADR-RES ovarian 69.1%

O=CN1N=C(c2cccc(Nc3ccnc4cc(Cl)ccc34)c2)CC1c1ccc(Cl)cc1 (stereo not given)
inactive: RPMI-8226 leukemia 32.9% | OVCAR-8 ovarian 43.7% | OVCAR-5 ovarian 58.7% | OVCAR-4 ovarian 57.5% | SK-OV-3 ovarian 24.1% | IGROV1 ovarian 38.7%
active: SR leukemia 8.98% | OVCAR-3 ovarian -17% | HS 578T breast 1.82% | NCI/ADR-RES ovarian 5.69%

CC1(C)CC[C@]23CC[C@]4(C)[C@H](CC[C@@H]5[C@@]6(C)C/C(=C/O)C(=O)C(C)(C)[C@@H]6CC[C@]54C)[C@H]2[C@H]1OC3
inactive: SR leukemia 95.1% | RPMI-8226 leukemia 100% | OVCAR-8 ovarian 104% | OVCAR-5 ovarian 107% | OVCAR-4 ovarian 111% | SK-OV-3 ovarian 110% | IGROV1 ovarian 106% | OVCAR-3 ovarian 121% | HS 578T breast 111% | NCI/ADR-RES ovarian 104%

Cc1ccc(OCCOCCOCCOCCOCCOc2ccc(C)n(O)c2=S)c(=S)n1O
active: SR leukemia 4.81% | NCI/ADR-RES ovarian 1.54%
inactive: RPMI-8226 leukemia 11.5% | OVCAR-8 ovarian 14.1% | OVCAR-5 ovarian 41.7% | OVCAR-4 ovarian 22.7% | SK-OV-3 ovarian 10.2% | IGROV1 ovarian 15.5% | OVCAR-3 ovarian 29.6% | HS 578T breast 45.8%

COc1cc2ncnc(Nc3ccc(S(=O)(=O)Nc4nccs4)cc3)c2cc1OCCCN1CCCC1
inactive: SR leukemia 99.1% | RPMI-8226 leukemia 107% | OVCAR-8 ovarian 99.7% | OVCAR-5 ovarian 109% | OVCAR-4 ovarian 110% | SK-OV-3 ovarian 98.6% | IGROV1 ovarian 110% | OVCAR-3 ovarian 109% | HS 578T breast 110% | NCI/ADR-RES ovarian 108%

CS(=O)(=O)Nc1cc(-c2ccc3ncnc(Nc4ccc(OCc5ccccn5)c(Cl)c4)c3c2)cnc1Cl
inactive: OVCAR-8 ovarian 14.4% | OVCAR-5 ovarian 12.5% | OVCAR-4 ovarian 20.9% | NCI/ADR-RES ovarian 77.7%
active: SR leukemia -5.01% | RPMI-8226 leukemia -50.3% | SK-OV-3 ovarian -27.1% | IGROV1 ovarian -30.6% | OVCAR-3 ovarian -19% | HS 578T breast -19.7%

CCN1CCN(CCNc2nccc(-c3c(-c4ccc(F)c(O)c4)nc4occn34)n2)S1(=O)=O
active: RPMI-8226 leukemia -22.7%
inactive: SR leukemia 29.5% | OVCAR-8 ovarian 11.7% | OVCAR-5 ovarian 102% | OVCAR-4 ovarian 19.8% | SK-OV-3 ovarian 54% | IGROV1 ovarian 44.2% | OVCAR-3 ovarian 39.4% | HS 578T breast 42.6% | NCI/ADR-RES ovarian 12.3%

COc1ccc(Nc2ncc(I)c(NCCCNC(=O)C3CCC3)n2)cc1
active: SR leukemia 0.641% | OVCAR-5 ovarian 3.96% | SK-OV-3 ovarian -3.33% | IGROV1 ovarian -20.8% | OVCAR-3 ovarian -40.4%
inactive: RPMI-8226 leukemia 11.4% | OVCAR-8 ovarian 19.3% | OVCAR-4 ovarian 42.2% | HS 578T breast 17.1% | NCI/ADR-RES ovarian 22.2%

c1ccc(-c2c(-c3ccccc3)[n+](Cc3ccc4ccccc4c3)cn2Cc2ccc3ccccc3c2)cc1
active: SR leukemia -74.5% | RPMI-8226 leukemia -54.9% | OVCAR-8 ovarian -87.4% | OVCAR-5 ovarian -29.1% | OVCAR-4 ovarian -81.5% | SK-OV-3 ovarian -97.9% | IGROV1 ovarian -73.8% | OVCAR-3 ovarian -91.1% | HS 578T breast -27.8%
inactive: NCI/ADR-RES ovarian 70.5%

CCN(CC)CCCNc1cc(OC)c(OC)c2cccnc12
active: OVCAR-4 ovarian -10.1%
inactive: SR leukemia 41.5% | RPMI-8226 leukemia 74.4% | OVCAR-8 ovarian 65.1% | OVCAR-5 ovarian 112% | SK-OV-3 ovarian 56.3% | IGROV1 ovarian 35.4% | OVCAR-3 ovarian 30.9% | HS 578T breast 74.3% | NCI/ADR-RES ovarian 76.6%

COc1ccc(/C=C2\c3cc(OC)c(OC)c(OC)c3CC[C@@H]2O)cc1F
inactive: RPMI-8226 leukemia 28.1% | OVCAR-8 ovarian 25.4% | OVCAR-5 ovarian 76.2% | OVCAR-4 ovarian 57% | SK-OV-3 ovarian 22.4% | IGROV1 ovarian 43% | HS 578T breast 37.3%
active: SR leukemia 3.9% | OVCAR-3 ovarian 4.82% | NCI/ADR-RES ovarian 8.8%

Oc1ccc(-c2nc3ccc4[nH]ncc4c3c3c2CCCC3)c(F)c1
inactive: RPMI-8226 leukemia 33.2% | OVCAR-8 ovarian 38% | OVCAR-5 ovarian 59.7% | OVCAR-4 ovarian 51.3% | IGROV1 ovarian 22.9% | OVCAR-3 ovarian 46.6% | HS 578T breast 14.8% | NCI/ADR-RES ovarian 52%
active: SR leukemia -1.33% | SK-OV-3 ovarian -6.45%

Cn1c(=O)[nH]c(=O)c2nc3c(nc21)-c1ccccc1C3=O
inactive: SR leukemia 100% | RPMI-8226 leukemia 108% | OVCAR-8 ovarian 105% | OVCAR-5 ovarian 99.6% | OVCAR-4 ovarian 102% | SK-OV-3 ovarian 111% | IGROV1 ovarian 108% | OVCAR-3 ovarian 107% | HS 578T breast 104% | NCI/ADR-RES ovarian 95.2%

C=C1C(=O)O[C@@H]2C3C(=C(C)CC[C@@H]12)CC1O[C@]13C (stereo not given in full)
inactive: SR leukemia 38.4% [6.75 µM] | RPMI-8226 leukemia 43.8% [6.75 µM] | OVCAR-8 ovarian 83.5% [6.75 µM] | OVCAR-5 ovarian 108% [6.75 µM] | OVCAR-4 ovarian 93.4% [6.75 µM] | SK-OV-3 ovarian 118% [6.75 µM] | IGROV1 ovarian 99.4% [6.75 µM] | OVCAR-3 ovarian 75.8% [6.75 µM] | HS 578T breast 90.4% [6.75 µM] | NCI/ADR-RES ovarian 98.1% [6.75 µM]

O=C(CSc1nnnn1-c1ccccc1)Nc1ccc(Oc2ccccc2)cc1
inactive: RPMI-8226 leukemia 117% | OVCAR-8 ovarian 97.3% | OVCAR-5 ovarian 92.2% | OVCAR-4 ovarian 101% | SK-OV-3 ovarian 102% | IGROV1 ovarian 61.9% | OVCAR-3 ovarian 100% | HS 578T breast 99.2% | NCI/ADR-RES ovarian 96.7%
active: SR leukemia 7.48%

COc1cc(OC)c2c(=O)c3c(CC=C(C)C)cc(OC)c(O)c3oc2c1
inactive: SR leukemia 53.2% | RPMI-8226 leukemia 81.7% | OVCAR-8 ovarian 88.6% | OVCAR-5 ovarian 96.2% | OVCAR-4 ovarian 98.5% | SK-OV-3 ovarian 96.6% | IGROV1 ovarian 91.7% | OVCAR-3 ovarian 92.8% | HS 578T breast 88.7% | NCI/ADR-RES ovarian 78.8%

O=[N+]([O-])c1ccccc1Sc1ccccc1[N+](=O)[O-]
inactive: SR leukemia 104% | RPMI-8226 leukemia 95.4% | OVCAR-8 ovarian 102% | OVCAR-5 ovarian 93.1% | OVCAR-4 ovarian 95.9% | SK-OV-3 ovarian 90.9% | IGROV1 ovarian 105% | OVCAR-3 ovarian 92.4% | HS 578T breast 95.8% | NCI/ADR-RES ovarian 96.2%

Cc1ccccc1N1CCN(C(=S)c2ccccc2)CC1
inactive: SR leukemia 104% | RPMI-8226 leukemia 115% | OVCAR-8 ovarian 96.4% | OVCAR-5 ovarian 93.4% | OVCAR-4 ovarian 90.6% | SK-OV-3 ovarian 98.1% | IGROV1 ovarian 57.2% | OVCAR-3 ovarian 108% | HS 578T breast 106% | NCI/ADR-RES ovarian 102%

CN1C(=O)/C(=C/c2ccc(C(=O)Nc3ncc(Cc4cc(Cl)ccc4Cl)s3)cc2)SC1=S
inactive: SR leukemia 63.9% | RPMI-8226 leukemia 57% | OVCAR-8 ovarian 80.8% | OVCAR-5 ovarian 70.7% | OVCAR-4 ovarian 57% | SK-OV-3 ovarian 71.1% | IGROV1 ovarian 56.9% | OVCAR-3 ovarian 80.1% | HS 578T breast 80.9% | NCI/ADR-RES ovarian 70.2%

Cc1cc2oc(/C=C/c3ccccc3)cc(=O)c2c(C)c1Cl
inactive: SR leukemia 78.3% | RPMI-8226 leukemia 94% | OVCAR-8 ovarian 100% | OVCAR-5 ovarian 104% | OVCAR-4 ovarian 99% | SK-OV-3 ovarian 96.3% | IGROV1 ovarian 109% | OVCAR-3 ovarian 108% | HS 578T breast 119% | NCI/ADR-RES ovarian 97.8%

Clc1cccc(C2Cc3cnccc3-c3[nH]c4ccncc4c32)c1 (stereo not given)
inactive: SR leukemia 36.5% | RPMI-8226 leukemia 14.1% | OVCAR-8 ovarian 56.4% | OVCAR-5 ovarian 86.4% | OVCAR-4 ovarian 36.2% | SK-OV-3 ovarian 50.9% | IGROV1 ovarian 52.7% | OVCAR-3 ovarian 42.2% | HS 578T breast 85% | NCI/ADR-RES ovarian 47.7%

O=c1ccc2ccc(OCCN3CCCCC3)cc2o1
active: SR leukemia -35.7% | RPMI-8226 leukemia -23.8%
inactive: OVCAR-8 ovarian 95.2% | OVCAR-5 ovarian 102% | OVCAR-4 ovarian 113% | SK-OV-3 ovarian 82.7% | IGROV1 ovarian 110% | OVCAR-3 ovarian 113% | HS 578T breast 96.5% | NCI/ADR-RES ovarian 99.9%
